# According to PubChem BioAssay:
# Assay: basal HepG2 mitochondrial membrane potential changes, profiling panel, cell-based, JC-1 fluorescence, 24 h, 100 nL compound (AID 1167); also: test concentration not given here
# Details: higher = more signal
row,Compound,z-score
1,O=C1NC(=O)C2C1C=CC(C(O)c1cc(C(F)(F)F)cc(C(F)(F)F)c1)N2Nc1ccccn1 (stereo unspecified),-0.326
2,C=C(/C(=C/C[C@H](OC(C)=O)c1ccccc1OCCO)c1cnc2ccccc2c1)C(C)C,0.469
3,COC(=O)[C@H](Cc1ccccc1)N1CC2=C[C@@H](C3CC3)n3c(=O)n(C)c(=O)n3[C@H]2[C@@H]1[C@@H](O)Cc1ccccc1,1.49
4,CC(=O)n1cc(C(O)C2C=CC3C(=O)N(c4ccccc4)C(=O)C3N2Nc2ccc([N+](=O)[O-])cc2)c2ccccc21 (stereo unspecified),-1.75
5,CN1C=C(C(=O)OCCS(C)(=O)=O)C(C(=O)OCCS(C)(=O)=O)=CC(c2ccc(CO)cc2)=CC1C1CC1 (stereo unspecified),2.14
6,COC(=O)[C@]1(CCC(=O)OC(C)(C)C)N=C(c2ccc(OCCCO)cc2)O[C@@H]1c1ccccc1CN=[N+]=[N-],-1.93
7,C=CCNC(=O)[C@@H]1[C@H]2C(=O)O[C@H](c3ccccc3)[C@H](c3ccccc3)N2[C@H](c2ccc(OCCO)cc2)[C@@]12C(=O)Nc1ccc(C#CCC(C(=O)OC)C(=O)OC)cc12,0.644
8,COC(=O)C(CC#Cc1ccc2c(c1)[C@]1(C(=O)N2)[C@H](c2ccc(OCCO)cc2)N2[C@H](c3ccccc3)[C@H](c3ccccc3)OC(=O)[C@H]2[C@@H]1C(=O)N1CCc2cc(OC)c(OC)cc2C1)C(=O)OC,-0.156
9,NC(=O)N1C(=O)C2C(C1=O)C1C=C(c3ccc(CO)cc3)C2C(c2cccs2)N1Cc1cccc(OC(F)(F)F)c1 (stereo unspecified),-1.7
10,C=CCC(OC(C)=O)[C@@H]1[C@@H](N(Cc2ccc(-c3ccccc3)cc2)C(=O)c2cccc3ccccc23)c2cc(OCCCO)ccc2N1C(=O)c1ccc(-c2ccccc2)cc1 (stereo partly specified),3.13
11,COc1cc(NN2C(C(O)c3ccco3)C=CC3C(=O)N(c4ccccc4)C(=O)C32)cc(OC)c1OC (stereo unspecified),-0.955
12,CC(C)[Si]1(C(C)C)O[C@@H](c2ccccc2)c2cc(-c3ccc(-c4ccc(Cl)c(Cl)c4)o3)nc(-c3ccccc3)c21,-1.87
13,CCOC(=O)C[C@H]1[C@H](OC(=O)c2ccc(C(=O)c3ccccc3)cc2)[C@@H](NC(=O)c2ccc3ccccc3n2)c2cc(OCCCO)ccc2N1C(=O)c1ccccc1,1.11
14,CC(C)C(O)C1C=CC2C(=O)NC(=O)C2N1Nc1ccc(Cl)cc1Cl (stereo unspecified),-2.25
15,COc1ccc(C#Cc2ccc3c(c2)[C@]2(C(=O)N3)[C@H](C(=O)Nc3nc4ccccc4s3)[C@H]3C(=O)O[C@H](c4ccccc4)[C@H](c4ccccc4)N3[C@@H]2c2ccc(O)cc2)cc1,-3.71
16,COC(=O)[C@@]1(Cc2ccccc2)N=C(c2ccc(OCCCO)cc2)O[C@H]1c1ccccc1,-2.02
17,[N-]=[N+]=Nc1ccccc1[C@H]1OC(c2ccc(OCCCO)cc2)=N[C@@]1(CCS(=O)(=O)c1ccccc1)C(N)=O,-0.93
18,O=C1C[C@@](C(=O)NC2CC2)(c2ccc([N+](=O)[O-])cc2)[C@@H](c2ccc(CO)cc2I)N1C1CCCCC1,0.575
19,COc1cc2c(cc1OC)CN(C(=O)[C@H]1[C@@H]3C(=O)O[C@@H](c4ccccc4)[C@@H](c4ccccc4)N3[C@@H](c3ccc(O)cc3)[C@]13C(=O)Nc1ccccc13)CC2,-1.2
20,O=C1O[C@H](c2ccccc2)[C@H](c2ccccc2)N2[C@H]1[C@@H](C(=O)N1CCCCCCC1)[C@]1(C(=O)Nc3ccc(C#CC4=CCCCC4)cc31)[C@H]2c1ccc(OCCO)cc1,-1.68
21,COC(=O)[C@@]1(CCC(=O)OC(C)(C)C)N=C(c2ccc(OCCCO)cc2)O[C@H]1c1ccccc1N=[N+]=[N-],-0.429
22,O=C1C2C=CC(C(O)c3cc(C(F)(F)F)cc(C(F)(F)F)c3)N(n3cnnc3)C2C(=O)N1Cc1ccccc1 (stereo unspecified),-0.605
23,CCCCCN1CC=CC23O[C@@H]4C=CCCOC(=O)C4[C@H]2C(=O)N(CCCCCO)[C@@H]3C1=O (stereo partly specified),0.301
24,COc1ccc([Si](C)(C)[C@@H]2[C@@H](CCO)O[C@]3(C(=O)N(Cc4ccc(N(C=O)c5ccccc5)cc4)c4ccccc43)[C@H]2C)cc1,-0.164
25,C=CCOC(=O)[C@H]1[C@@H]2C(=O)O[C@@H](c3ccccc3)[C@@H](c3ccccc3)N2[C@@H](c2ccc(OCCOC(=O)[C@H]3C[C@H]4C(=O)N[C@@H](CCCCNC(C)=O)C(=O)N4[C@H]3c3cccc(OCCO)c3)cc2)[C@]12C(=O)Nc1ccccc12,-0.235
26,[N-]=[N+]=NCc1ccccc1C[C@]1(C(N)=O)COC(c2ccc(OCCCO)cc2)=N1,-0.234
